Source: PubChem BioAssay (National Center for Advancing Translational Sciences (NCATS))
hNpr1 antagonist = blocks ANP-stimulated signaling of human Npr1 receptor; HEK293 hNpr1 GloSensor cGMP, ANP-stimulated luminescence; Potency, µM (titrated, usually from 46.3 µM), for inactives: at the highest dose activity change, negative = inhibition, actives largely listed as inhibitors; 1.6% of 76,000 active; AID 1347048; calls by dose curve; also: nearly all actives have a fitted effect of over 60% in size
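HEK293 cells stably expressing human Npr1 and cGMP GloSensor pGS-40F, loaded 2 h with 2% GloSensor reagent, given compound 30 min at room temperature. Luminescence read before and 20 min after 0.1 nM hNppA.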
NIH3T3 tox = cytotoxic compounds in NIH 3T3 cells; NIH 3T3 viability, CellTiter-Glo ATP luminescence, 48-72 h; Potency, µM (top dose mostly 96.7 µM), without a hit: at the top dose activity change, negative = cytotoxicity, actives largely listed as inhibitors; 4.3% of 94,000 active; AID 1345082; also: nearly all actives have a fitted effect of over 55% in size
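First NIH 3T3 cells are plated at 400 cells/well; next compound is pinned in; then plates incubate 48 or 72 hr at 37 °C; finally CellTiter-Glo is added and luminescence read after 10 min.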
HEK cytotox = kills HEK 293 cells; 6.6% of 94,000 active; Potency, µM (top dose mostly 115 µM), without a hit: top-dose activity change, negative = cytotoxicity, most hits filed as inhibitors; HEK 293 viability, ATP luminescence (CellTiter-Glo), 48-72 h; AID 1345083; also: nearly all actives have a fitted effect of over 60% in size
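qHTS cytotoxicity; HEK 293, 250 cells/well; compound pinned; 48 or 72 hr, 37 degree Celsius, 5% CO2, 95% humidity; CellTiter-Glo, 10 min RT; luminescence (ATP).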
FLuc inh = blocks purified firefly luciferase enzyme activity; Potency, µM (doses to about 115 µM), hits mostly inhibitors; P08659; purified P. pyralis luciferase, luminescence, biochemical; 2.5% of 76,000 active; also: nearly all actives have a fitted effect of over 65% in size
Target sequence (P08659 whole entry, looked up): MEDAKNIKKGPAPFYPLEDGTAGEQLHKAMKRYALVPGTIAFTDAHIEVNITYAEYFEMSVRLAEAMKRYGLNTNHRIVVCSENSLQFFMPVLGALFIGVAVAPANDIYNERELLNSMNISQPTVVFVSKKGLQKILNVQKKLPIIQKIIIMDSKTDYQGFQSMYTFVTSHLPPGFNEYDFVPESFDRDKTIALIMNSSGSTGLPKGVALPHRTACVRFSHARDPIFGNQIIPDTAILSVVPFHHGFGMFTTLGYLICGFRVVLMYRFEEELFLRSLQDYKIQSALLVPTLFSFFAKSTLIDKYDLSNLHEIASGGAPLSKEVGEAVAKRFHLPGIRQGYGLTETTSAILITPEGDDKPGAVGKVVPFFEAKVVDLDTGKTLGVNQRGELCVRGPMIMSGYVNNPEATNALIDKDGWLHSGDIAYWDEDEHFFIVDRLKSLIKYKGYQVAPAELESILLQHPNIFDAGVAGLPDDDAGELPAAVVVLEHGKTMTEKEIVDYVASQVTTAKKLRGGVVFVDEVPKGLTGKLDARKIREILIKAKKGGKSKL
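FLuc 10nM, D-luciferin 10uM, ATP 10uM, Mg acetate 10mM, Tris acetate pH 7.5, Tween/BSA; cpd qHTS; enzyme added last; CCD luminescence.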
* marks the source's active call; other numbers are inactive results; i = inactive; ? = inconclusive; / = no result shown; [ ] = dose if it differs, or a comment. An excerpt weighted towards active compounds, which were near 11% of everything screened. Unless noted, calls follow the shape of the dose curve; as a rule, active = well fitted curve in the direction sought with a large enough effect; inconclusive = small, poorly fitted or top-dose-only effect, or another doubt; inactive = no such curve, though single readings can be large; an effect the other way counts as inactive or inconclusive. % is scaled to controls: 0 for no effect and ±100 for the full control effect; potency is read from the fitted curve at half-maximal effect.

SMILES	hNpr1 antagonist	NIH3T3 tox	HEK cytotox	FLuc inh
CN1[C@@H](c2ccc(Cl)cc2)[C@@H](C(=O)NCCc2cnc[nH]2)C[C@@]1(C)C(=O)O	2%	i	1%	i
c1coc(-c2nnc([C@H]3CCN(Cc4cccs4)C3)o2)c1	4%[70.6 µM]	-11%[174 µM]	-11%[172 µM]	71µM*
COc1ccccc1N1CCN(C(=O)C[C@@H]2CCNC[C@@H]2Cc2cc(-c3ccc(F)cc3)on2)CC1	-1%	?	?	i
Cn1ccnc1C(=O)N1CCCCCCNC(=O)[C@@H]2C[C@@H](c3nc(-c4cccnc4)no3)C[C@@H]21	0%	-16%	5%	i
CCC(C(=O)NC1CCN(c2cc(-c3ccc(OC)cc3)[nH]n2)CC1)c1ccccc1 (stereo unspecified)	-3%	?	?	i
COc1ccccc1N1CCN(C(=O)Cn2cccc2-c2nc(-c3ccc(F)cc3)no2)CC1	-4%	?	40µM*	i
Cc1noc2c(NC3CCN(C)CC3)cc(-c3ccc(F)cc3)nc12	1%[70.6 µM]	10µM*	63µM*	i
CC(C)N1CC[C@H](c2nc3ccc(C(F)(F)F)cc3[nH]2)C1	5%[70.6 µM]	-25%[174 µM]	?	22µM*
COc1cccc(C(=O)N2CCC3(CC2)N=C(c2ccc(Br)cc2)NO3)c1	?	?	?	i
O=C(Cc1ccccc1Cl)N1CCN(C(=O)c2nnn3c2COC(c2ccc(F)cc2)C3)CC1 (stereo unspecified)	-2%	-23%	-7%	i
COc1ccc(OCC(O)CN2CCC(=O)N(CC(C)(C)C)Cc3cc4c(cc32)OCO4)cc1 (stereo unspecified)	/	?	50µM*	/
Cn1ccnc1CN1CCOc2cc([S+](=O)([O-])Nc3ccccc3)ccc2C1	-20%[70.6 µM]	-23%[138 µM]	112µM*	i
Cn1ncc2c(C(=O)NCc3cccc(F)c3)cc(-c3ccc(Cl)cc3)nc21	/	?	45µM*	/
CC(C)CCNC(=O)N1CCC2(CC1)CC(N(Cc1ccc(F)cc1)C1CC1)CCO2 (stereo unspecified)	1%	?	?	i
Cn1cccc1C(=O)N1CCCN(Cc2ccncc2)C(c2ccccc2)CC(=O)NCC1 (stereo unspecified)	-4%	-20%	1%	i
O=C(c1ccncc1)N1CCCC(n2cc(-c3nc(-c4ccccc4)no3)nn2)C1 (stereo unspecified)	-29%	?	-30%	?
CC(C)(C)C(=O)N1CCC2(CC1)C(=O)N(CC(=O)Nc1cccc(Cl)c1)CN2c1ccccc1	-2%	32µM*	35µM*	i
O=C(Cn1ccn2nc(-c3ccc(F)cc3)c(CO)c2c1=O)Nc1cccc(Br)c1	-3%	?	45µM*	i
c1cncc(O[C@H]2COCCN(C3CCC3)C2)c1	1%[70.6 µM]	50µM*	?	i
N#Cc1ccc(C(=O)N2CCCN(S(=O)(=O)c3ccccc3)CCC(=O)NCC2)cc1	-2%	-3%	2%	i
COc1ccc(CN2CCOc3nc(-c4cc(F)cc(F)c4)ncc3C2=O)cc1	-24%[70.6 µM]	?	?	i
O=C(NC1CCN(Cc2cccc(-c3ccc(F)c(F)c3)c2)CC1)c1ccccc1F	/	?	79µM*	/
CC(C)c1ccc(CNC(=O)[C@H]2CCC[C@H]2NC(=O)c2ccncc2)cc1	-2%	-16%	-6%	i
C=CCOCC(O)CN1CCC(=O)N(CC2CC2)Cc2cc(F)ccc21 (stereo unspecified)	/	-8%	?	/
CCOC(=O)c1oc2ccc(S(=O)(=O)N3CCCCCCNC(=O)[C@@H]4CCC[C@@H]43)cc2c1C	6%	-26%	?	i
SMILES	hNpr1 antagonist	NIH3T3 tox	HEK cytotox	FLuc inh
CCOCCNC(=O)C1CCCCN1Cc1ccc(-c2cccs2)cc1 (stereo unspecified)	/	40µM*	?	/
Cc1nn2c(c1-c1ccccc1OCc1ccccc1)N(C(=O)Cc1ccccc1)CCC2	?	45µM*	79µM*	i
COc1cccc(-c2ccc(CN3CCCC(NC(=O)c4ccc(C(F)(F)F)cc4)C3)cc2)c1 (stereo unspecified)	/	-24%	-33%	/
COCC(=O)N1CCCC(c2nn(-c3cccc(Cl)c3)c(=O)[nH]2)C1 (stereo unspecified)	-4%	4%	-6%	i
O=C([C@@H]1C[C@H](Oc2ccccc2)CN1C(=O)CCC1CCCC1)N1CCCC1	9%	?	-27%	i
Cc1ccccc1CC(=O)N1CCCC(c2noc(COc3ccccc3)n2)C1 (stereo unspecified)	-15%	?	45µM*	i
Cc1ccc(CNC(=O)Cn2c(N(C)Cc3ccccc3)nc(C)cc2=O)cc1	-15%	?	?	i
Cc1c(CC(=O)NC(C)C)c2c(n1Cc1ccccc1F)CCCC2=O	-7%	-4%	?	45µM*
CC(C)NC(=O)c1cc(-c2cccc(C(F)(F)F)c2)c2cccn2n1	/	?	35µM*	/
Cc1ccc2nc(CO[C@H]3CN(Cc4ccc(F)c(F)c4)C[C@H]3F)[nH]c2c1	-27%[70.6 µM]	?	?	i
COc1ccc(CC(=O)NCCNC(=O)c2ccc(-c3cncnc3)cc2)cc1	/	-23%	-10%	/
COc1cccc(CNC(=O)[C@@H]2C[C@@H](O)CN2C2CCN(C(=O)c3ccc(OC)cc3OC)CC2)c1	1%	-12%	3%	i
N[C@@H]1CN(c2ncccn2)C[C@H]1CO	-1%	-6%	?	i
O=C1NC2(CCN(Cc3ccc(F)cc3)C2)COc2ccccc21 (stereo unspecified)	-16%[70.6 µM]	28µM*	?	i
COc1ccc(-c2cccc(C(=O)NCc3ccc(C(F)(F)F)cc3)c2)nn1	/	?	40µM*	/
COc1ccc(-c2nnc(C[C@@H]3C[C@@H](C(C)C)[C@H](CN(C)CCC#N)C=C3C)o2)cc1	?	89µM*	63µM*	i
O=C(NC1CC1)C1CCN(C(=O)c2ncn3c2COC(c2ccc(F)cc2)C3)CC1 (stereo unspecified)	3%	i	8%	35µM*
Cc1ccc(Nc2ccnc(N3CCCC3C(=O)NCC(F)F)n2)cc1 (stereo unspecified)	/	?	40µM*	/
CNC(=O)c1cc(C2CC2)nc2c1c(C1CCN(C(=O)c3ccccn3)C1)nn2C (stereo unspecified)	/	-13%	-21%	/
COCCN1CCNc2nc(COc3ccc(C(C)C)cc3)n(Cc3ccccc3)c2C1=O	0%	?	63µM*	i
Cc1cccc(S(=O)(=O)N2CCCC(Cn3c(C4CC4)nc4cccnc43)C2)c1 (stereo unspecified)	-15%	?	35µM*	i
COc1ccc2c(c1)CN(CC=C(C)C)C(=O)CCN2CC(C)(C)O	/	-33%	?	/
